{"source": "the supplement of paper PMC10338343", "note": "± gives the standard deviation."}
{"test_system": "MILI (PIWIL2) piRISC loaded with L1MC piRNA (26 nt)", "test": "pre-steady-state target cleavage rate (min^-1); guide: L1MC piRNA 5'p-UAACUAAAUACUAUGCAAGCUGUAGG; higher = faster piRNA-guided slicing of the target", "details": "auxiliary factor: 500 nM mouse GTSF1", "outline": "(§1)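 The pre-steady-state cleavage rate came from a burst-and-steady-state fit to pooled data from three Cleave-'n-Seq trials, in which uncleaved targets were sequenced and normalised to depth and to weakly complementary targets. Each reaction held 0.1 nM transcribed, DNA-blocked target RNA library and 1 nM active affinity-purified piRISC carrying one synthetic guide, with or without 500 nM GTSF1 partner protein, in HEPES–potassium acetate buffer at 33 °C for 0–8 or 0–960 min. k3 was capped at 0.0001 min^-1.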"}
{"sequence": "UCCUGCUACAGCUUGCAUAGUAUUUGGUUA", "pre-steady-state target cleavage rate": "0.27 ± 0.029"}
{"sequence": "UCCUCCUACUCCUUGCAUAGUAUUUAGUAA", "pre-steady-state target cleavage rate": "0.147 ± 0.017"}
{"sequence": "UCCUGGAAGAGCUUGCAUAGUAUUUUGUUA", "pre-steady-state target cleavage rate": "0.21 ± 0.037"}
{"sequence": "UCCUGGAACAGCUUGCAUAGUAUUCAGUUA", "pre-steady-state target cleavage rate": "0.228 ± 0.042"}
{"sequence": "UCCUGGUACAGCUUGCAUAGUAUUUUCUAA", "pre-steady-state target cleavage rate": "0.0489 ± 0.017"}
{"sequence": "UCCUGGAUCAGCUUGACAUAGUAUUUAGUUA", "pre-steady-state target cleavage rate": "0.171 ± 0.019"}
{"sequence": "UCCUGGAUCUGGUUGCAUAGUAUUUAGUUA", "pre-steady-state target cleavage rate": "0.158 ± 0.014"}
{"sequence": "UCCUCGUACAGCUUGGAUAGUAUUUAGUUA", "pre-steady-state target cleavage rate": "0.265 ± 0.012"}
{"sequence": "UCCUCCUACAGCUUGCAAAGUUUUUAGUUA", "pre-steady-state target cleavage rate": "0.0169 ± 0.0064"}
{"sequence": "UCCUGGAACAGCUUGGCAUAGUAUUUAGUUA", "pre-steady-state target cleavage rate": "0.48 ± 0.097"}
{"sequence": "UCCUGGAACAGGUUGCAUAGUAUUUAGUUA", "pre-steady-state target cleavage rate": "0.308 ± 0.018"}
{"sequence": "UCCUGGAUCUGCUUGCAUAGUUUUUAGUUA", "pre-steady-state target cleavage rate": "0.0213 ± 0.0057"}
{"sequence": "UCCUGGAACAGCUUGCAUAGUACUUUAGUUA", "pre-steady-state target cleavage rate": "0.168 ± 0.015"}
{"sequence": "UCCUGGUACAGCAAGCAUAGUAUUUAGUUA", "pre-steady-state target cleavage rate": "0.232 ± 0.018"}
{"sequence": "UCCUGGAACAGCUUGCUUAGUAUUUUGUUA", "pre-steady-state target cleavage rate": "0.167 ± 0.025"}
{"sequence": "UCCUGGAUGAGCUAGCAUAGUAUUAAGUUA", "pre-steady-state target cleavage rate": "0.226 ± 0.023"}
{"sequence": "UCCUGCUACUGCUUGCUUAGUAUUUAGUUA", "pre-steady-state target cleavage rate": "0.202 ± 0.022"}
{"sequence": "UCCUGCUACAGCUUUGCAUAGUAUUUAGUUA", "pre-steady-state target cleavage rate": "0.263 ± 0.02"}
{"sequence": "UCCUGGUUCAGCUAGCAUAGUAUUUAGUUA", "pre-steady-state target cleavage rate": "0.239 ± 0.026"}
{"sequence": "UCCUGGAUGUGCUUCGCAUAGUAUUUAGUUA", "pre-steady-state target cleavage rate": "0.155 ± 0.023"}
{"sequence": "UCCUCCUACAGCUUGCAUAGUAUUAUAGUUA", "pre-steady-state target cleavage rate": "0.258 ± 0.019"}
{"sequence": "UCCUCCGACAGCUUGCAUAGUAUUUAGUUA", "pre-steady-state target cleavage rate": "0.25 ± 0.017"}
{"sequence": "UCCUGGAUCAGCUUGCAUAGAAUUUAGUUA", "pre-steady-state target cleavage rate": "0.0368 ± 0.0086"}
{"sequence": "UCCUGGAACAGCUUUCAUAGUAUUUAGUUA", "pre-steady-state target cleavage rate": "0.197 ± 0.021"}
{"sequence": "UCCUGGAUGUGUCUUGCAUAGUAUUUAGUUA", "pre-steady-state target cleavage rate": "0.072 ± 0.013"}
{"sequence": "UCCUCCUACAGCAUGCAUACUAUUUAGUUA", "pre-steady-state target cleavage rate": "0.0758 ± 0.011"}
{"sequence": "UCCUGCUUCAGCUUGCAUAGUAUUUAGUUA", "pre-steady-state target cleavage rate": "0.312 ± 0.019"}
{"sequence": "UCCUCGUACAGCUUGCAUAGUAUAUAGUUA", "pre-steady-state target cleavage rate": "0.251 ± 0.02"}
{"sequence": "UCCUGCGACAGCUUGCAUAGUAUUUAGUUA", "pre-steady-state target cleavage rate": "0.298 ± 0.016"}
{"sequence": "UCCUGGAAGAGCUUGCAUAGUAUUUAGUUA", "pre-steady-state target cleavage rate": "0.223 ± 0.014"}
{"sequence": "UCCUGGAUCACUUGCAUAGUAUUUAGUUA", "pre-steady-state target cleavage rate": "0.214 ± 0.018"}
{"sequence": "UCCUGGAUGUCGAUGCAUAGUAUUUAGUAA", "pre-steady-state target cleavage rate": "0.108 ± 0.015"}
{"sequence": "UCCUGGAUGAGCUUGCAUAGUAUUUAGUUC [g2:g21:cont:t1C]", "pre-steady-state target cleavage rate": "0.166 ± 0.014"}
{"sequence": "UCCUGGUACAGCAUGCAUAGUUUUUAGUUA", "pre-steady-state target cleavage rate": "0.038 ± 0.015"}
{"sequence": "UCCUGGAUCAGCUUGCAUAGUAUUUAUUUA", "pre-steady-state target cleavage rate": "0.0819 ± 0.017"}
{"sequence": "UCCUGGAUGAGCUUGCAUAGUAUGUUAGUUA", "pre-steady-state target cleavage rate": "0.157 ± 0.021"}
{"sequence": "UCCUGGAUGUGCUUGCAUAGUGUUUAGUUA", "pre-steady-state target cleavage rate": "0.0653 ± 0.013"}
{"sequence": "UCCUGCUACAGCUUGGAUAGUAUAUAGUUA", "pre-steady-state target cleavage rate": "0.222 ± 0.026"}
{"sequence": "UCCUCCUACAGCUUGCAUAGUAUUUUAGUUA", "pre-steady-state target cleavage rate": "0.273 ± 0.019"}
{"sequence": "UCCUGGAUGUGCUUGCAUAGUAUAUUAGUUA", "pre-steady-state target cleavage rate": "0.111 ± 0.016"}
{"test_system": "MILI (PIWIL2) piRISC loaded with L1MC piRNA (26 nt)", "test": "pre-steady-state target cleavage rate (min^-1); guide: L1MC piRNA 5'p-UAACUAAAUACUAUGCAAGCUGUAGG; MIWI and MILI are mouse PIWI proteins and EfPiwi is from a freshwater sponge; tags in brackets are library labels; higher = faster piRNA-guided slicing of the target", "details": "auxiliary factor: none (no GTSF1)", "outline": "as §1"}
{"sequence": "UCCUGCUACAGCUUGCAUAGUAUUUGGUUA", "pre-steady-state target cleavage rate": "0.00697 ± 0.0023"}
{"sequence": "UCCUCCUACUCCUUGCAUAGUAUUUAGUAA", "pre-steady-state target cleavage rate": "0.00285 ± 0.0024"}
{"sequence": "UCCUGGAAGAGCUUGCAUAGUAUUUUGUUA", "pre-steady-state target cleavage rate": "0.00584 ± 0.0025"}
{"sequence": "UCCUGGAACAGCUUGCAUAGUAUUCAGUUA", "pre-steady-state target cleavage rate": "0.00292 ± 0.0026"}
{"sequence": "UCCUGGUACAGCUUGCAUAGUAUUUUCUAA", "pre-steady-state target cleavage rate": "0.00383 ± 0.0034"}
{"sequence": "UCCUGGAUCAGCUUGACAUAGUAUUUAGUUA", "pre-steady-state target cleavage rate": "0.00343 ± 0.0024"}
{"sequence": "UCCUGGAUCUGGUUGCAUAGUAUUUAGUUA", "pre-steady-state target cleavage rate": "0.0105 ± 0.0029"}
{"sequence": "UCCUCGUACAGCUUGGAUAGUAUUUAGUUA", "pre-steady-state target cleavage rate": "0.00962 ± 0.0023"}
{"sequence": "UCCUCCUACAGCUUGCAAAGUUUUUAGUUA", "pre-steady-state target cleavage rate": "0.00334 ± 0.0023"}
{"sequence": "UCCUGGAACAGCUUGGCAUAGUAUUUAGUUA", "pre-steady-state target cleavage rate": "0.00632 ± 0.0027"}
{"sequence": "UCCUGGAACAGGUUGCAUAGUAUUUAGUUA", "pre-steady-state target cleavage rate": "0.0111 ± 0.0022"}
{"sequence": "UCCUGGAUCUGCUUGCAUAGUUUUUAGUUA", "pre-steady-state target cleavage rate": "0.00511 ± 0.002"}
{"sequence": "UCCUGGAACAGCUUGCAUAGUACUUUAGUUA", "pre-steady-state target cleavage rate": "0.00486 ± 0.0022"}
{"sequence": "UCCUGGUACAGCAAGCAUAGUAUUUAGUUA", "pre-steady-state target cleavage rate": "0.00852 ± 0.0027"}
{"sequence": "UCCUGGAACAGCUUGCUUAGUAUUUUGUUA", "pre-steady-state target cleavage rate": "0.00339 ± 0.0024"}
{"sequence": "UCCUGGAUGAGCUAGCAUAGUAUUAAGUUA", "pre-steady-state target cleavage rate": "0.00417 ± 0.0024"}
{"sequence": "UCCUGCUACUGCUUGCUUAGUAUUUAGUUA", "pre-steady-state target cleavage rate": "0.00589 ± 0.002"}
{"sequence": "UCCUGCUACAGCUUUGCAUAGUAUUUAGUUA", "pre-steady-state target cleavage rate": "0.00559 ± 0.0027"}
{"sequence": "UCCUGGUUCAGCUAGCAUAGUAUUUAGUUA", "pre-steady-state target cleavage rate": "0.0116 ± 0.0027"}
{"sequence": "UCCUGGAUGUGCUUCGCAUAGUAUUUAGUUA", "pre-steady-state target cleavage rate": "0.00505 ± 0.0021"}
{"sequence": "UCCUCCUACAGCUUGCAUAGUAUUAUAGUUA", "pre-steady-state target cleavage rate": "0.00434 ± 0.0022"}
{"sequence": "UCCUCCGACAGCUUGCAUAGUAUUUAGUUA", "pre-steady-state target cleavage rate": "0.00881 ± 0.0021"}
{"sequence": "UCCUGGAUCAGCUUGCAUAGAAUUUAGUUA", "pre-steady-state target cleavage rate": "0.00356 ± 0.002"}
{"sequence": "UCCUGGAACAGCUUUCAUAGUAUUUAGUUA", "pre-steady-state target cleavage rate": "0.00688 ± 0.0024"}
{"sequence": "UCCUGGAUGUGUCUUGCAUAGUAUUUAGUUA", "pre-steady-state target cleavage rate": "0.014 ± 0.004"}
{"sequence": "UCCUCCUACAGCAUGCAUACUAUUUAGUUA", "pre-steady-state target cleavage rate": "0.00328 ± 0.0022"}
{"sequence": "UCCUGCUUCAGCUUGCAUAGUAUUUAGUUA", "pre-steady-state target cleavage rate": "0.0109 ± 0.0023"}
{"sequence": "UCCUCGUACAGCUUGCAUAGUAUAUAGUUA", "pre-steady-state target cleavage rate": "0.00528 ± 0.0018"}
{"sequence": "UCCUGCGACAGCUUGCAUAGUAUUUAGUUA", "pre-steady-state target cleavage rate": "0.00828 ± 0.0026"}
{"sequence": "UCCUGGAAGAGCUUGCAUAGUAUUUAGUUA", "pre-steady-state target cleavage rate": "0.0115 ± 0.0029"}
{"sequence": "UCCUGGAUCACUUGCAUAGUAUUUAGUUA", "pre-steady-state target cleavage rate": "0.0066 ± 0.0022"}
{"sequence": "UCCUGGAUGUCGAUGCAUAGUAUUUAGUAA", "pre-steady-state target cleavage rate": "0.00268 ± 0.0024"}
{"sequence": "UCCUGGAUGAGCUUGCAUAGUAUUUAGUUC [g2:g21:cont:t1C]", "pre-steady-state target cleavage rate": "0.00562 ± 0.0029"}
{"sequence": "UCCUGGUACAGCAUGCAUAGUUUUUAGUUA", "pre-steady-state target cleavage rate": "0.00749 ± 0.0033"}
{"sequence": "UCCUGGAUCAGCUUGCAUAGUAUUUAUUUA", "pre-steady-state target cleavage rate": "0.00658 ± 0.0024"}
{"sequence": "UCCUGGAUGAGCUUGCAUAGUAUGUUAGUUA", "pre-steady-state target cleavage rate": "0.0093 ± 0.0029"}
{"sequence": "UCCUGGAUGUGCUUGCAUAGUGUUUAGUUA", "pre-steady-state target cleavage rate": "0.00396 ± 0.0032"}
{"sequence": "UCCUGCUACAGCUUGGAUAGUAUAUAGUUA", "pre-steady-state target cleavage rate": "0.00442 ± 0.0023"}
{"sequence": "UCCUCCUACAGCUUGCAUAGUAUUUUAGUUA", "pre-steady-state target cleavage rate": "0.0124 ± 0.0038"}
{"sequence": "UCCUGGAUGUGCUUGCAUAGUAUAUUAGUUA", "pre-steady-state target cleavage rate": "0.00381 ± 0.0027"}
